Experimental findings from PubChem BioAssay (NCI) are described below.

The nature of assay [1]: NCI Yeast Anticancer Drug Screen. Data for the rad50 strain (AID 155).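 Further: 0% = growth of vehicle-only cultures of the same strain.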 Conditions: S. cerevisiae rad50 strain growth inhibition, stronger effect = higher value. A digest of the protocol: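 Cells are treated with compound, grown, and their growth is then scored against vehicle-only cultures of the same repair-deficient yeast strain.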
Assay [2] in a line: NCI Yeast Anticancer Drug Screen. Data for the mec2-1 strain (AID 157). Conditions: S. cerevisiae mec2-1 strain, stronger effect = higher value. A digest of the protocol: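 Yeast mec2-1 mutant treated with compound. Readout: growth inhibition vs vehicle controls.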
Assay [3] can be described thus: NCI Yeast Anticancer Drug Screen. Data for the sgs1 mgt1 strain (AID 161).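 Further: 0% = growth of cultures given vehicle only.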 Conditions: S. cerevisiae sgs1 mgt1 strain, stronger effect = higher value. A digest of the protocol: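 Test agents were incubated with a DNA-repair-mutant yeast strain. Growth was then read and compared against vehicle-treated controls.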
The nature of assay [4]: NCI Yeast Anticancer Drug Screen. Data for the cln2 rad14 strain (AID 165).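 Further: 0% = growth equal to vehicle treated cultures.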 Conditions: S. cerevisiae cln2 rad14 strain, stronger effect = higher value. A digest of the protocol: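 cln2 rad14 yeast strain; compound exposure; growth inhibition read vs vehicle controls.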
The nature of assay [5]: NCI Yeast Anticancer Drug Screen. Data for the bub3 strain (AID 167). Particulars: S. cerevisiae bub3 mutant strain, stronger effect = higher value. The method in brief: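 Part of a panel of yeast mutants defective in DNA damage repair or cell cycle regulation. Each strain is grown with compound, and inhibition is calculated relative to solvent-treated cultures.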
The nature of assay [6]: NCI Yeast Anticancer Drug Screen. Data for the mlh1 rad18 strain (AID 175). Particulars: S. cerevisiae mlh1 rad18 strain growth inhibition, stronger effect = higher value. A digest of the protocol:
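Yeast w/ defined DNA-repair lesions; compound exposure; growth vs vehicle controls → % inhibition.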

The mark [7] stands for this setting: at 5.0 µM (retest, dose inferred, filed as 0.5).
[8] abbreviates: at 50.0 µM (retest, dose inferred, filed as 5.0).

About 79,000 compounds went through this panel and 15% of them were active in at least one assay; those are over-represented in the sample as a whole. Unmarked numbers belong to inactive results. Activity calls are given as the source filed them. No stated cut-off is given here; in the data, active means growth inhibition above about 70%; inactive means the rest.

In the case of `CCCCCCCCCCCCCCCC[N+](C)(C)CC(=O)O`, the growth inhibition in assay [1] (setting [7]) was 6%; in assay [1] (setting [8]), 92% (active); in assay [1] (at 50.0 µM), -12.2%; in assay [2] (setting [7]) it was 7%; in assay [2] (setting [8]) it was 98% (active); in assay [2] (at 50.0 µM) it was 1.2%. In addition, the growth inhibition in assay [3] (setting [7]) is 19%; in assay [3] (setting [8]), 97% (active); in assay [3] (at 50.0 µM), -1.4%; in assay [4] (setting [7]), 2%; in assay [4] (setting [8]), 94% (active); in assay [4] (at 50.0 µM) it was 88.4% (active). Also, the growth inhibition in assay [5] (setting [7]) was 0%; in assay [5] (setting [8]), 96% (active); in assay [5] (at 50.0 µM), 99% (active); in assay [6] (setting [7]), 5%; in assay [6] (setting [8]), 97% (active); in assay [6] (at 50.0 µM), 7.85%.
Take `COc1ccc(C(=O)C(Br)CS(=O)(=O)c2ccc(C)cc2)cc1` (configuration not stated): the growth inhibition is 56% in assay [1] (setting [7]); 99% (active) in assay [1] (setting [8]); 99% (active) in assay [1] (at 50.0 µM); 36% in assay [2] (setting [7]); 99% (active) in assay [2] (setting [8]); 99.4% (active) in assay [2] (at 50.0 µM). The growth inhibition in assay [3] (setting [7]) was 71% (active); in assay [3] (setting [8]), 99% (active); in assay [3] (at 50.0 µM), 99.4% (active); in assay [4] (setting [7]) it was 18%; in assay [4] (setting [8]), 98% (active); in assay [4] (at 50.0 µM) it was 97.8% (active). Moreover, the growth inhibition in assay [5] (setting [7]) is 47%; in assay [5] (setting [8]), 98% (active); in assay [5] (at 50.0 µM), 99.1% (active); in assay [6] (setting [7]), 48%; in assay [6] (setting [8]), 98% (active); in assay [6] (at 50.0 µM) it was 99% (active).
Regarding `CC1(C)OC2C(CO)OC(n3ncc(=S)[nH]c3=O)C2O1` (configuration not stated), the growth inhibition in assay [1] (setting [7]) was -4%; in assay [1] (setting [8]) it was 28%; in assay [1] (at 50.0 µM) it was -10.5%; in assay [2] (setting [7]), -8%; in assay [2] (setting [8]) it was 6%; in assay [2] (at 50.0 µM), 10.7%. Moreover, the growth inhibition is 4% in assay [3] (setting [7]); 45% in assay [3] (setting [8]); -1.45% in assay [3] (at 50.0 µM); -1% in assay [4] (setting [7]); 45% in assay [4] (setting [8]); -1.95% in assay [4] (at 50.0 µM). The growth inhibition in assay [5] (setting [7]) was 6%; in assay [5] (setting [8]), 15%; in assay [5] (at 50.0 µM), 71% (active); in assay [6] (setting [7]), -1%; in assay [6] (setting [8]), 30%; in assay [6] (at 50.0 µM), -24.9%.
With `CC(=O)O[C@@H]1CO[C@H]2O[C@H]3[C@@H](C(C=O)=C[C@H](O)[C@@H]4C5=C(C(C)C)CC[C@]5(C)CC[C@@]34C)[C@@]2(O)C1=O`, the growth inhibition in assay [1] (setting [7]) was 99% (active); in assay [1] (setting [8]) it was 99% (active); in assay [1] (at 50.0 µM), 92.1% (active); in assay [2] (setting [7]) it was 99% (active); in assay [2] (setting [8]), 100% (active); in assay [2] (at 50.0 µM), 92.8% (active). Further, the growth inhibition in assay [3] (setting [7]) is 97% (active); in assay [3] (setting [8]) it was 100% (active); in assay [3] (at 50.0 µM) it was 92.7% (active); in assay [4] (setting [7]) it was 94% (active); in assay [4] (setting [8]), 98% (active); in assay [4] (at 50.0 µM) it was 91% (active). Besides, the growth inhibition in assay [5] (setting [7]) was 97% (active); in assay [5] (setting [8]), 99% (active); in assay [5] (at 50.0 µM) it was 91.3% (active); in assay [6] (setting [7]), 98% (active); in assay [6] (setting [8]), 99% (active); in assay [6] (at 50.0 µM) it was 91.7% (active).
Take `Cc1ccccc1NC(=O)C(=O)C(C#N)c1c(Cl)cccc1Cl` (configuration not stated): the growth inhibition in assay [1] (setting [7]) was -13%; in assay [1] (setting [8]), 15%; in assay [1] (at 50.0 µM), -15.6%; in assay [2] (setting [7]), 6%; in assay [2] (setting [8]), 11%; in assay [2] (at 50.0 µM), 17.1%. Besides, the growth inhibition in assay [3] (setting [7]) is -2%; in assay [3] (setting [8]) it was 2%; in assay [3] (at 50.0 µM) it was 25.6%; in assay [4] (setting [7]) it was 0%; in assay [4] (setting [8]), 10%; in assay [4] (at 50.0 µM) it was -12.1%. Also, the growth inhibition in assay [5] (setting [7]) was -3%; in assay [5] (setting [8]), 25%; in assay [5] (at 50.0 µM), 14.7%; in assay [6] (setting [7]), 2%; in assay [6] (setting [8]), 3%; in assay [6] (at 50.0 µM), 25.9%.
As for `CCCOC(=O)C#CC(=O)OCCC`, the growth inhibition in assay [1] (setting [7]) is 37%; in assay [1] (setting [8]), 96% (active); in assay [1] (at 50.0 µM) it was 94.6% (active); in assay [2] (setting [7]) it was 29%; in assay [2] (setting [8]), 99% (active); in assay [2] (at 50.0 µM) it was 63%. Moreover, the growth inhibition was 43% in assay [3] (setting [7]); 99% (active) in assay [3] (setting [8]); 48.8% in assay [3] (at 50.0 µM); 21% in assay [4] (setting [7]); 99% (active) in assay [4] (setting [8]); 93.6% (active) in assay [4] (at 50.0 µM). In addition, the growth inhibition in assay [5] (setting [7]) is 25%; in assay [5] (setting [8]), 99% (active); in assay [5] (at 50.0 µM), 7.3%; in assay [6] (setting [7]), 69%; in assay [6] (setting [8]) it was 99% (active); in assay [6] (at 50.0 µM), 74.6% (active).
Consider `O=C1C=CC(=O)C(c2ccc(Cl)cc2)=C1`, for which the growth inhibition was 45% in assay [1] (setting [7]); 96% (active) in assay [1] (setting [8]); 90.8% (active) in assay [1] (at 50.0 µM); 54% in assay [2] (setting [7]); 97% (active) in assay [2] (setting [8]); 93% (active) in assay [2] (at 50.0 µM). For the same compound, the growth inhibition in assay [3] (setting [7]) is 33%; in assay [3] (setting [8]), 99% (active); in assay [3] (at 50.0 µM) it was 92.8% (active); in assay [4] (setting [7]) it was 40%; in assay [4] (setting [8]), 99% (active); in assay [4] (at 50.0 µM) it was 91.5% (active). The growth inhibition in assay [5] (setting [7]) was 44%; in assay [5] (setting [8]), 97% (active); in assay [5] (at 50.0 µM), 92% (active); in assay [6] (setting [7]), 32%; in assay [6] (setting [8]) it was 98% (active); in assay [6] (at 50.0 µM), 90.8% (active).
Regarding `CCOc1ccc2c(c1)n([O-])c1cc(Br)ccc1[n+]2=O`, the growth inhibition in assay [1] (setting [7]) is 95% (active); in assay [1] (setting [8]), 93% (active); in assay [1] (at 50.0 µM), 22.4%; in assay [2] (setting [7]), 49%; in assay [2] (setting [8]), 85% (active); in assay [2] (at 50.0 µM), 86.3% (active). For the same compound, the growth inhibition in assay [3] (setting [7]) is 72% (active); in assay [3] (setting [8]) it was 95% (active); in assay [3] (at 50.0 µM), 88.2% (active); in assay [4] (setting [7]), 35%; in assay [4] (setting [8]), 90% (active); in assay [4] (at 50.0 µM), 49%. Also, the growth inhibition in assay [5] (setting [7]) is 33%; in assay [5] (setting [8]), 92% (active); in assay [5] (at 50.0 µM), 78.6% (active); in assay [6] (setting [7]), 91% (active); in assay [6] (setting [8]) it was 93% (active); in assay [6] (at 50.0 µM) it was 85.8% (active).
Take `Cc1cc(SCC(=O)c2ccc(Cl)cc2)cc(C)[o+]1`: the growth inhibition in assay [1] (setting [7]) was -3%; in assay [1] (setting [8]) it was 90% (active); in assay [1] (at 50.0 µM) it was 95.8% (active); in assay [2] (setting [7]), -1%; in assay [2] (setting [8]) it was 90% (active); in assay [2] (at 50.0 µM), 95.5% (active). For the same compound, the growth inhibition in assay [3] (setting [7]) is -2%; in assay [3] (setting [8]), 93% (active); in assay [3] (at 50.0 µM), 96.4% (active); in assay [4] (setting [7]) it was -13%; in assay [4] (setting [8]), 73% (active); in assay [4] (at 50.0 µM) it was 88.7% (active). Moreover, the growth inhibition in assay [5] (setting [7]) is -2%; in assay [5] (setting [8]), 87% (active); in assay [5] (at 50.0 µM), 96.3% (active); in assay [6] (setting [7]), -9%; in assay [6] (setting [8]) it was 78% (active); in assay [6] (at 50.0 µM) it was 92.3% (active).
